SMN2 splice up: qHTS Assay for Enhancers of SMN2 Splice Variant Expression | HEK293 SMN2-luciferase splicing reporter, luminescence, 30-36 h | Potency, µM (top dose mostly 46.1 µM), hits mostly activators | 210,000 tested, 2.8% active | AID 1458, 2008; note: nearly all actives have a fitted effect of over 55% in size
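qHTS luciferase splicing reporter: luminescence rises when SMN2 exon 7 is included in transfected HEK293 cells. Compound exposure lasted 30-36 h at 37C, with 4.5 mM final sodium butyrate as control, followed by a ONE-Glo read.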
NPC1 promoter act: qHTS Assay for NPC1 Promoter Activators | Huh7 NPC1 promoter luciferase reporter, 24 h | 320,000 tested, 2.4% active | Potency, µM (highest dose often 9.22 µM), most hits filed as activators; note: nearly all actives have a fitted effect of over 60% in size
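In 1536-well qHTS, Huh7 cells harboring an NPC1 promoter–luciferase construct received compound for 24 h; activation was quantified by luminescence following luciferase reagent addition.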
FLuc modulator: qHTS profiling assay for firefly luciferase inhibitor/activator using purifed enzyme and Km concentrations of substrates (counterscreen for miR-21 project) | Luciferin 4-monooxygenase (Photinus pyralis), P08659 | purified FLuc, Km substrates, luminescence inhibition | Potency, µM (titrated, usually from 57.5 µM), usual class: inhibitors | 360,000 tested, 6.9% active | AID 588342, 2011; note: nearly all actives have a fitted effect of over 55% in size
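Biochemical qHTS of compounds, final roughly 60 µM downward over six points, against 10 nM purified firefly luciferase using Km concentrations of substrates (10 uM D-luciferin, 10 uM ATP) in Tris acetate pH 7.5 buffer; luminescence output.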
ELG1 genotoxic: qHTS screen for small molecules that induce genotoxicity in human embryonic kidney (HEK293T) cells expressing luciferase-tagged ELG1 | 330,000 tested, 1.3% active | Potency, µM (doses to about 46 µM), hits mostly activators | HEK293T ELG1-luciferase reporter, luminescence, 16 h | AID 504466, 2011; note: nearly all actives have a fitted effect of over 60% in size
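Luminescence read-out: rising ELG1-luciferase signal, reflecting elevated ELG1 protein under genetic stress, flags genotoxic compounds. Cells were treated for 16 hr at 37 °C before ONE-Glo detection.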
Rab9 prom act: qHTS Assay for Rab9 Promoter Activators. 320,000 tested, 2.8% active. AID 485297, 2010. Huh7 Rab9 promoter-luciferase reporter, luminescence, 24 h. Potency, µM (titrated, usually from 9.22 µM), actives largely listed as activators; note: nearly all actives have a fitted effect of over 60% in size
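Quantitative HTS format; Huh7 Rab9-luciferase reporter cells (1500/well) receive compound 2 h post-plating, incubate 24 h at 37 °C, then get luciferase reagent for 10 min before luminescence reading.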
Luc counter: Counterscreen for Luciferase (Kinase-Glo TM) Inhibition; Luciferin 4-monooxygenase (Photuris pensylvanica), Q27757; Kinase-Glo luciferase, ATP luminescence, 8 min; Potency, µM (highest dose often 38.3 µM), actives largely listed as inhibitors; 200,000 tested, 0.28% active; note: nearly all actives have a fitted effect of over 60% in size
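Compound is pinned into ATP-containing buffer (10 uM ATP, imidazole pH 7.2, 7 mM MgCl2). Kinase-Glo luciferase reagent is then added. Light output is recorded following an 8-min room-temperature incubation.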
Hits are given with their value; [ ] = remark or other dose. A selection: hits, their analogues and other compounds. The true share with any hit is near 7.3%. Calls come from the whole dose curve; as a rule, active = well fitted curve in the direction sought with a large enough effect; inconclusive = small, poorly fitted or top-dose-only effect, or another doubt; inactive = no such curve, though single readings can be large; an effect the other way counts as inactive or inconclusive.

O=C(O)[C@H]1CCCC[C@@H]1c1c2ccc(=O)c(O)c-2oc2c(O)c(O)ccc12 was read as SMN2 splice up inactive[9.22 µM] and Luc counter inactive[7.66 µM].
`CC1=C(C#N)C(=O)NC(=O)/C1=C\c1ccc(-c2ccc(C)cc2[N+](=O)[O-])o1` gave SMN2 splice up inactive, NPC1 promoter act inactive, FLuc modulator 27µM, ELG1 genotoxic inactive, Rab9 prom act inactive and Luc counter inactive.
`CCOC(=O)c1ccc(N2Cc3ccccc3C2=NC(=O)c2cccs2)cc1` gave SMN2 splice up inactive, NPC1 promoter act inactive, FLuc modulator inconclusive, ELG1 genotoxic inconclusive, Rab9 prom act inactive and Luc counter inactive.
For COc1ccc(CCNC(=O)c2ccc(Cl)cc2Cl)cc1 the results were SMN2 splice up inactive, NPC1 promoter act inactive, FLuc modulator 17µM, ELG1 genotoxic inactive, Rab9 prom act inactive and Luc counter inactive.
Screening CCCCCn1c(=N)n(CC(O)COc2cccc(C)c2)c2ccccc21 (configuration not stated) returned SMN2 splice up inactive and FLuc modulator inactive.

Assay outcomes from PubChem.
